Results taken from ChEMBL document CHEMBL1961873, “Compounds: GSK PKIS; Assays: Nanosyn kinase panel” (2012).

Legend:
[1] = target: CDK3/Cyclin E (Homo sapiens) (UniProt P24864+Q00526); conditions: at 1 µM;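 further: each figure is a mean percent inhibition of the CDK3/cyclin E complex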
[2] = target: Cyclin-dependent kinase 4 (Homo sapiens) (UniProt P11802); conditions: at 0.1 µM
[3] = target: Cyclin-dependent kinase 4 (Homo sapiens) (UniProt P11802); conditions: at 1 µM
[4] = target: Cyclin-dependent kinase 5 (Homo sapiens) (UniProt Q00535); conditions: at 0.1 µM
Sequence of Cyclin-dependent kinase 5 (Homo sapiens) (Q00535 whole entry, looked up): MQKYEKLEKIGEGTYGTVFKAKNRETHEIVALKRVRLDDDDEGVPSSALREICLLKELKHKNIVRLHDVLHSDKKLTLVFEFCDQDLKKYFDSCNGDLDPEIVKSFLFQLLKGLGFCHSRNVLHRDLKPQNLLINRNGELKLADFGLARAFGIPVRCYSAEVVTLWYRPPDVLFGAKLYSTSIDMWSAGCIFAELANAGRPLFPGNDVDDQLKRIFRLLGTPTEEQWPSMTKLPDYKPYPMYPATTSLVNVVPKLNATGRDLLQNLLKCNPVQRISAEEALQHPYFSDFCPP

[5] = target: Cyclin-dependent kinase 5 (Homo sapiens) (UniProt Q00535); conditions: at 1 µM
[6] = target: Cyclin-dependent kinase 6 (Homo sapiens) (UniProt Q00534); conditions: at 0.1 µM
Sequence of Cyclin-dependent kinase 6 (Homo sapiens) (Q00534 whole entry): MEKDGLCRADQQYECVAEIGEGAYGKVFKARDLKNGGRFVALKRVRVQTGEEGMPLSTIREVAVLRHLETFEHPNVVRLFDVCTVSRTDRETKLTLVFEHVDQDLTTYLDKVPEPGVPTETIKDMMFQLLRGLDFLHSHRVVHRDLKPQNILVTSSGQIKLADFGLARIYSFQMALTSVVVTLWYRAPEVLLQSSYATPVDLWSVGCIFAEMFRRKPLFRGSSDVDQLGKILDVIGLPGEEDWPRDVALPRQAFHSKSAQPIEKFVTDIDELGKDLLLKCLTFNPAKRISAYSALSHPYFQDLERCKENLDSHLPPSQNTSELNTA

[7] = target: Cyclin-dependent kinase 6 (Homo sapiens) (UniProt Q00534); conditions: at 1 µM
[8] = target: Dual specificity protein kinase CLK2 (Homo sapiens) (UniProt P49760); conditions: at 0.1 µM
Sequence of Dual specificity protein kinase CLK2 (Homo sapiens) (P49760 whole entry, looked up): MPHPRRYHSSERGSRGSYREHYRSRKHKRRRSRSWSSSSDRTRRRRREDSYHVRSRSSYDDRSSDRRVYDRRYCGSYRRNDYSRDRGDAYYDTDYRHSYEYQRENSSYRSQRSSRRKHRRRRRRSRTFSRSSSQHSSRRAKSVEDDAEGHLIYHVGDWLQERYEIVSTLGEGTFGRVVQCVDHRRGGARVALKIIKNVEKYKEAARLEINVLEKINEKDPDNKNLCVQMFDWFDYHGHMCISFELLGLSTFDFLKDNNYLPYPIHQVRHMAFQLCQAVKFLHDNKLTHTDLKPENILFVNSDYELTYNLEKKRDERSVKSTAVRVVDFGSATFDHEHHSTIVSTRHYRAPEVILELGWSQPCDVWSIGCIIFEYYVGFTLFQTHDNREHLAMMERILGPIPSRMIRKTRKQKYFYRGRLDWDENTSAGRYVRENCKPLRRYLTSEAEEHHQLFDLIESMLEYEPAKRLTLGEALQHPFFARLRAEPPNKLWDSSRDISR

[9] = target: Dual specificity protein kinase CLK2 (Homo sapiens) (UniProt P49760); conditions: at 1 µM
[10] = target: Dual specificity protein kinase CLK3 (Homo sapiens) (UniProt P49761); conditions: at 0.1 µM
Sequence of Dual specificity protein kinase CLK3 (Homo sapiens) (P49761 whole entry, looked up): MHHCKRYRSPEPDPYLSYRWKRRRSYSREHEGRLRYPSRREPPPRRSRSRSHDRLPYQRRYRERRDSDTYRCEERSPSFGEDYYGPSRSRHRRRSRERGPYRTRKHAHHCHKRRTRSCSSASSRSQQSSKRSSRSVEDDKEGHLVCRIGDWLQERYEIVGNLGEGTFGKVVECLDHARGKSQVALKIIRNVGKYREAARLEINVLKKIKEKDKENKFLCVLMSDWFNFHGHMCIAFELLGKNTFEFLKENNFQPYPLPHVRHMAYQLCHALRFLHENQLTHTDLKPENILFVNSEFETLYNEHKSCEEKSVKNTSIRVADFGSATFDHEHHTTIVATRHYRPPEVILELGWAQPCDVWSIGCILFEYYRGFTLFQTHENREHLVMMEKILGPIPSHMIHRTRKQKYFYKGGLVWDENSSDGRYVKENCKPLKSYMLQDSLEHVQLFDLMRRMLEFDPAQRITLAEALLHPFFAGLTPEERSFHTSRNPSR

[11] = target: Dual specificity protein kinase CLK3 (Homo sapiens) (UniProt P49761); conditions: at 1 µM
[12] = target: Dual specificity tyrosine-phosphorylation-regulated kinase 1A (Homo sapiens) (UniProt Q13627); conditions: at 0.1 µM
[13] = target: Dual specificity tyrosine-phosphorylation-regulated kinase 1A (Homo sapiens) (UniProt Q13627); conditions: at 1 µM
[14] = target: Dual specificity tyrosine-phosphorylation-regulated kinase 1B (Homo sapiens) (UniProt Q9Y463); conditions: at 0.1 µM
Sequence of Dual specificity tyrosine-phosphorylation-regulated kinase 1B (Homo sapiens) (Q9Y463 whole entry, looked up): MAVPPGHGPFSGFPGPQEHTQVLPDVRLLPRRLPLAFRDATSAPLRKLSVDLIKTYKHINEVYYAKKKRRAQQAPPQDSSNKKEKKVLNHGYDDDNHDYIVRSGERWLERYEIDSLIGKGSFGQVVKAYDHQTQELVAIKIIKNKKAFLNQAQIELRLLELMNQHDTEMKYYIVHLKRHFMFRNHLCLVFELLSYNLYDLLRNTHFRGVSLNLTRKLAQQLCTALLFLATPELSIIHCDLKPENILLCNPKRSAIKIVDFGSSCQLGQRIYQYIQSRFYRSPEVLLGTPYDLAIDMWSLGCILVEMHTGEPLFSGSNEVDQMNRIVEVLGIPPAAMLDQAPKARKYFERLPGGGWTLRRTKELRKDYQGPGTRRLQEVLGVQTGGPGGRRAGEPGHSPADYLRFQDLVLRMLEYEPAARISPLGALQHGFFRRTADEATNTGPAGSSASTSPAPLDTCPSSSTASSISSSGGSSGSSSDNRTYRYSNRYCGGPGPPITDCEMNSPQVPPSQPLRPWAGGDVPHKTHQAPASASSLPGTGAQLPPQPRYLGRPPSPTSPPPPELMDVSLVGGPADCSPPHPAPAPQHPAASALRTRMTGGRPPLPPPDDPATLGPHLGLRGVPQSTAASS

[15] = target: Dual specificity tyrosine-phosphorylation-regulated kinase 1B (Homo sapiens) (UniProt Q9Y463); conditions: at 1 µM
[16] = target: T1, Dual specificity tyrosine-phosphorylation-regulated kinase 2 (Homo sapiens) (UniProt Q92630); conditions: at 0.1 µM
T1 sequence (whole entry): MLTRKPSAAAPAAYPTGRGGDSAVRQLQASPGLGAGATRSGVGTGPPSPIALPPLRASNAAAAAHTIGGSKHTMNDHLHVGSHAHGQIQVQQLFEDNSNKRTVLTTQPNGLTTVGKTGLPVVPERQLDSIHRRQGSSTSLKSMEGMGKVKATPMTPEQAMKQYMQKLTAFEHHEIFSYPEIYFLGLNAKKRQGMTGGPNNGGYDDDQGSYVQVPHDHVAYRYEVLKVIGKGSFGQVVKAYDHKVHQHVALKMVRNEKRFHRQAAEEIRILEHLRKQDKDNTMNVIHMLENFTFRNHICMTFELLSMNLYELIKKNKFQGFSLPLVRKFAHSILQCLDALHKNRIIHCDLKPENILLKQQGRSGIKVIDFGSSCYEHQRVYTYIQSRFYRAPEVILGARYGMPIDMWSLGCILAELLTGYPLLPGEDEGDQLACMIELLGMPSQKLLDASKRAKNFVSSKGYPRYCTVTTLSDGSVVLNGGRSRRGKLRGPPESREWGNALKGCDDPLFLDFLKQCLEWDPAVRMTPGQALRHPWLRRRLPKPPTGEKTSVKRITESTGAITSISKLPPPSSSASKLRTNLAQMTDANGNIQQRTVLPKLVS

[17] = target: T1, Dual specificity tyrosine-phosphorylation-regulated kinase 2 (Homo sapiens); conditions: at 1 µM
[18] = target: Glycogen synthase kinase-3 alpha (Homo sapiens) (UniProt P49840); conditions: at 0.1 µM
Sequence of Glycogen synthase kinase-3 alpha (Homo sapiens) (P49840 2-483 limits assumed): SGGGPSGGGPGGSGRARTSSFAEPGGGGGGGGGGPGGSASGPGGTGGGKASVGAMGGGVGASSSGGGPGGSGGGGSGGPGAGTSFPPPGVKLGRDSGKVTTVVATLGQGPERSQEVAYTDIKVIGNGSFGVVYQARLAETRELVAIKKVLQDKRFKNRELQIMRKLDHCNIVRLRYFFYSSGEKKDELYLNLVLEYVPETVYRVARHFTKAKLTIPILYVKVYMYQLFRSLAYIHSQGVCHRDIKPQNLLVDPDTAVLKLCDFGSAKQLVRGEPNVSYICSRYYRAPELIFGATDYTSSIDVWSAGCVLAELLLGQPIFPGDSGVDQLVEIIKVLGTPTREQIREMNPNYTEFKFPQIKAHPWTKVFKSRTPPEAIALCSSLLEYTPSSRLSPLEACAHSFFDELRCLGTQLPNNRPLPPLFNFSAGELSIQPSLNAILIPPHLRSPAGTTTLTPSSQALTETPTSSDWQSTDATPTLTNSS

[19] = target: Glycogen synthase kinase-3 alpha (Homo sapiens) (UniProt P49840); conditions: at 1 µM
[20] = target: Glycogen synthase kinase-3 beta (Homo sapiens) (UniProt P49841); conditions: at 0.1 µM;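 further: values are mean percent inhibition of GSK3B activity, from the GSK Published Kinase Inhibitor Set (PKIS) screening dataset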
Sequence of Glycogen synthase kinase-3 beta (Homo sapiens) (P49841 whole entry, looked up): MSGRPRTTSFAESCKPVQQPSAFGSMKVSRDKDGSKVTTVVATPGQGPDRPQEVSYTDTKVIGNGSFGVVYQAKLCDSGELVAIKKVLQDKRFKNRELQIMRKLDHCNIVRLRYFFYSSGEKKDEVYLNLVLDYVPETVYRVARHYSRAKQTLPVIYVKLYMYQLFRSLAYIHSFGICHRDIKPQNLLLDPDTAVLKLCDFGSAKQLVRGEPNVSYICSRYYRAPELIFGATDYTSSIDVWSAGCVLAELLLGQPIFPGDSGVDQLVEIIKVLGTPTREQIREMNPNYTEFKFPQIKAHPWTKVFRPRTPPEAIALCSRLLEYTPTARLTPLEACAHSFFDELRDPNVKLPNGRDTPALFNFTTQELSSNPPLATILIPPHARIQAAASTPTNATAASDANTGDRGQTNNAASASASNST

Sequence of CDK3/Cyclin E (Homo sapiens) (P24864 whole entry, looked up): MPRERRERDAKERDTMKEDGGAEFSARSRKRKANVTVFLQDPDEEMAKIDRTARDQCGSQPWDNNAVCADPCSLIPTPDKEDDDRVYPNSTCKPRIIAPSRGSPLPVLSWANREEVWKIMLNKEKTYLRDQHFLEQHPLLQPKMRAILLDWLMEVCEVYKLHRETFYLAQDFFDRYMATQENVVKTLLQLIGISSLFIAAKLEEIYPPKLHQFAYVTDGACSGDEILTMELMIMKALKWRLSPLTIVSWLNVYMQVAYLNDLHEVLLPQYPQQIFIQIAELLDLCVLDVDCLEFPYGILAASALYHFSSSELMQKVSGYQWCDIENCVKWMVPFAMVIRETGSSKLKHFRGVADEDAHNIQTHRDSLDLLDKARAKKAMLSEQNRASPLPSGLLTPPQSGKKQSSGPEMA
Sequence of CDK3/Cyclin E (Homo sapiens) (Q00526 whole entry, looked up): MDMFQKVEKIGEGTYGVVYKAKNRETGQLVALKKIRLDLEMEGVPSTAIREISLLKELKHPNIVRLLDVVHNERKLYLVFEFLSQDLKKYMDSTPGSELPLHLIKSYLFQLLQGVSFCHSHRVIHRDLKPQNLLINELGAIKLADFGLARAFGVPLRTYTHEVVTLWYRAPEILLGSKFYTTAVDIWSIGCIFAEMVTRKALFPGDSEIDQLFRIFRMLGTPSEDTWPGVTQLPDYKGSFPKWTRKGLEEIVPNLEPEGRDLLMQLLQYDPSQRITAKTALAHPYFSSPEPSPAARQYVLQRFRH
Sequence of Cyclin-dependent kinase 4 (Homo sapiens) (P11802 whole entry): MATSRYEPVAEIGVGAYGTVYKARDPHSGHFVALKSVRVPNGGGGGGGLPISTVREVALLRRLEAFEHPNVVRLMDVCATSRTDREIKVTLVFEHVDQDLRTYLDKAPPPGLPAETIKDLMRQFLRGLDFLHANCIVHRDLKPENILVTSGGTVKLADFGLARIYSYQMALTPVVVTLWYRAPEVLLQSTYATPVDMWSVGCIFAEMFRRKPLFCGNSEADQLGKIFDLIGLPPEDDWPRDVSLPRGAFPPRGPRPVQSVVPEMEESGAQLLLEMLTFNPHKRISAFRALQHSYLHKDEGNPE

Compound	inhibition [1]	inhibition [2]	inhibition [3]	inhibition [4]	inhibition [5]	inhibition [6]	inhibition [7]	inhibition [8]	inhibition [9]	inhibition [10]	inhibition [11]	inhibition [12]	inhibition [13]	inhibition [14]	inhibition [15]	inhibition [16]	inhibition [17]	inhibition [18]	inhibition [19]	inhibition [20]
NC(=O)c1cccc(Nc2nccc(Nc3cccc(F)c3)n2)c1	3.01%	0.31%	2.2%	0.58%	3.99%	-1.89%	0.33%	0.31%	5.73%	-0.43%	2.19%	0.47%	0.26%	0.64%	-0.2%	1.36%	1.82%	3.82%	21%	2.25%
CS(=O)(=O)Nc1cccc(-c2ccc3c(NC(=O)C4CC4)n[nH]c3c2)c1	3.8%	0.3%	2.88%	0.92%	2.86%	-5.62%	6.33%	2.8%	3.81%	-0.87%	0.41%	-0.85%	2.54%	-0.36%	0.44%	1.73%	0.58%	2.17%	10.3%	1.76%
COc1cc2ncnc(Nc3ccc4c(cnn4Cc4ccccc4)c3)c2cc1OC	-1.25%	1.5%	5.06%	4.4%	6.81%	-3.86%	-2.1%	-0.74%	0.84%	1.15%	0.4%	2.51%	2.6%	-2.48%	0.09%	2.37%	2.95%	4.71%	6.57%	4.13%
Cc1ccc(NC(=O)CC2CC2)cc1-c1ccc(C(=O)NCC2CC2)cc1	-2.46%	1.69%	2.18%	0.04%	0.76%	1.72%	1.87%	0.47%	0.08%	1.44%	1.83%	0.93%	3.49%	0.61%	1.49%	2.06%	2.68%	2.32%	2.3%	1.75%
NS(=O)(=O)c1cccc(-c2cc3ccncc3cc2OCc2ccccc2)c1	0.51%	3.55%	6.33%	1.96%	3.2%	-1.23%	10.9%	1.16%	1.27%	1.46%	3.46%	3.42%	5.5%	0.3%	2.52%	3.59%	3.57%	1.97%	4.81%	0.8%
COc1cc2ncn(-c3cc(OCc4ccccc4S(C)(=O)=O)c(C#N)s3)c2cc1OC	2.11%	3.64%	3.7%	1.86%	3.42%	6.66%	3.82%	0.22%	10.8%	2.39%	3.74%	6.14%	19.3%	2.5%	13.9%	2.4%	4.87%	4.96%	11.3%	4.26%
CN(C)CCCn1c(-c2nonc2N)nc2cnccc21	-0.71%	3.12%	4.13%	1.36%	1.99%	-4.78%	1.95%	2.66%	2.51%	1.05%	1.96%	3.5%	8.9%	0.77%	4.52%	2.75%	3.79%	2.45%	15.1%	2.77%
Nc1nccc(-c2c(-c3ccc(F)cc3)nn3cc(C(F)(F)F)ccc23)n1	-2.57%	0.37%	1.03%	0.43%	-0.54%	-0.93%	-0.06%	1.36%	-2.43%	-0.16%	0.23%	0.54%	16.4%	-1.44%	0.98%	0.12%	-1.97%	-1.1%	-0.65%	-1.01%
COC(=O)c1ccc2c(c1)C(=Cc1cc(Br)c(O)c(Br)c1)C(=O)N2	-1.48%	3.47%	4.69%	1.03%	2.5%	-4.09%	-4.12%	8.63%	50.1%	0.44%	7.3%	14.2%	61.9%	9.22%	53.5%	5.68%	18.8%	9.38%	42.9%	9.77%
COc1cccc(-n2ncc3c(N/N=C/c4ccc(S(C)(=O)=O)cc4)ncnc32)c1	20.8%	0.01%	20.4%	21%	59.2%	0.78%	25.6%	8.7%	18.4%	-0.53%	13.5%	23.1%	64.3%	9.87%	47.3%	14.5%	24.9%	72.7%	80.6%	70.4%
Cc1cc(O)cc(C)c1/C=C/c1cncc(C(=O)N(C)C)c1	0.31%	2.02%	5.17%	1.19%	4.55%	-1.04%	3.9%	2.35%	2.69%	-0.01%	1.59%	1.64%	3.33%	1.15%	2%	2.94%	3.72%	6.93%	10.2%	6.11%
Nc1nccc(C#Cc2cncnc2Nc2ccc(OCc3cccc(F)c3)c(Cl)c2)n1	0.78%	3.03%	4.61%	1.09%	1.9%	3.61%	2.5%	2.79%	14.2%	1.85%	3.1%	3.44%	10.8%	1.71%	4.87%	3.08%	4.89%	4.01%	14.3%	2.94%
CCOc1nccc2c1nc(-c1nonc1N)n2CC	-0.38%	0.99%	1.83%	0.91%	1.13%	-2.27%	1.84%	1.77%	1.91%	1.37%	2.9%	1.13%	3.41%	0.32%	2.83%	1.54%	2.84%	3.1%	10.2%	3.37%
Cc1cc(Cl)cc2c1NC(=O)C2=NNc1ccc(S(N)(=O)=O)cc1	-0.36%	0.78%	3.56%	0.57%	2.28%	2.2%	3.46%	0.86%	2.34%	0.9%	0.83%	1.45%	2.28%	-0.62%	1.24%	0.8%	2.04%	2.99%	6.57%	1.19%
c1ccc(Cc2nc3ccc(Nc4ncnc5ccccc45)cc3[nH]2)cc1	1.71%	4.29%	5.27%	3.52%	5.74%	6.78%	8.79%	1.26%	2%	2.76%	5.49%	6.02%	9.77%	5.37%	8.13%	1.99%	3.84%	5.62%	9.56%	5.99%
COc1cc(Nc2nccc(-c3cnn4ncccc34)n2)cc(OC)c1	74.3%	44.9%	78.5%	63%	90.1%	24.9%	76.1%	99.2%	99.9%	36.5%	77.3%	85%	91.2%	87.4%	92.4%	5.46%	30.2%	49.7%	86.8%	60.2%
COc1cccc(-n2ncc3c(N/N=C/c4ccc(C)cc4)ncnc32)c1	-1.25%	3.51%	7.43%	2.17%	6.59%	-2.39%	-0.54%	-0.41%	6.42%	1.22%	1.46%	5.94%	16.5%	3.97%	11.3%	5.76%	13.6%	19.4%	55.6%	13.1%
CC(C)c1ccc2c(c1)NC(=O)/C2=N/Nc1ccc(S(N)(=O)=O)cc1	6.26%	0.37%	7.65%	1.59%	5.95%	3.38%	28.6%	-0.26%	-1.61%	-0.29%	-0.08%	0.62%	2.99%	3.56%	4.99%	0.96%	-0.44%	4.22%	16.5%	4.19%
COc1cccc(-n2nc(C)c3c(N/N=C(\C)c4ccncc4)ncnc32)c1	-0.83%	0.53%	2.41%	0.97%	5.69%	-2.27%	0.77%	-2.05%	0.8%	-1.02%	-2.35%	1.02%	11%	1.32%	8.31%	0.5%	4.22%	4.39%	11.6%	3.08%
Nc1ccc(C#Cc2cncnc2Nc2ccc(OCc3cccc(F)c3)c(Cl)c2)cc1	-1.01%	1.19%	3.75%	0.23%	1.65%	-2.6%	0.37%	0.14%	-1.31%	0.75%	0.7%	3.22%	2.99%	0.49%	2.12%	1.74%	0.41%	2.01%	1.4%	1.95%
O=C1Nc2ccc(-c3cccnc3)cc2C1=Cc1cc(Br)c(O)c(Br)c1	2.98%	3.31%	3.8%	1.01%	1.79%	5.85%	6.68%	32.2%	84.6%	7.23%	38.6%	21.7%	63.5%	9%	46.7%	3.53%	15.5%	4.28%	26.1%	3.87%
NS(=O)(=O)c1ccc(NC=C2C(=O)Nc3ccc4ncsc4c32)cc1	97.8%	46.4%	71.3%	68.2%	74.7%	52.8%	77.7%	28.3%	80%	3.57%	17.3%	30.9%	63.2%	20.4%	57.6%	10.9%	46.2%	40.4%	70.9%	41.1%
NC(=O)c1sc(-n2cnc3ccccc32)cc1OCc1ccccc1Br	0.26%	6.61%	8.04%	3.59%	8.58%	-3.6%	-1.95%	1.89%	5.2%	0.83%	0.92%	2.9%	4.57%	0.66%	2.25%	3.45%	5.8%	5.13%	11.9%	4.55%
COC(=O)Nc1nc2cc(Oc3ccc(NC(=O)Nc4cccc(Br)c4)cc3)ccc2[nH]1	-4.35%	2.4%	2.61%	0.44%	1.22%	-3.24%	0.22%	0.85%	1.48%	1.73%	1.74%	1.12%	2.3%	0.23%	1.17%	3.11%	3.59%	2.27%	5.24%	1.01%
Cc1ccc2c(-c3ccnc(Nc4ccc5c(c4)OCCO5)n3)c(-c3ccc(C(F)(F)F)cc3)nn2n1	-3.94%	0.65%	1.74%	0.21%	1.41%	-0.74%	-1.75%	1.25%	-0.4%	1.41%	0.07%	0.1%	2%	-0.58%	1.39%	-0.27%	-1.15%	5.44%	10.5%	4.65%
CCS(=O)(=O)c1ccc(OC)c(Nc2nccc(N(C)c3ccc4c(C)n[nH]c4c3)n2)c1	-2.55%	3.02%	4.42%	0.13%	0.33%	-0.16%	-1.74%	0.8%	0.04%	1.1%	2.41%	2.89%	3.45%	-0.67%	-0.22%	2.84%	2.34%	2.43%	3.41%	1.45%
